The test system of one assay is Plasmodium falciparum NF54. The assay is described as follows: growth inhibition relative to untreated control; higher = more inhibition. Particulars: 5 µM; MM + chorismate end-products (CM screening medium); 72 h. The essentials: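 Ring-stage P. falciparum NF54 parasites at 1% hematocrit and 1% parasitemia were dispensed at 100 μL/well into dark 96-well half-area plates and given a single dose of test compound at 5 μM or 1 μM for 72 h at 37 °C. Incubation took place in minimal RPMI, either alone or supplemented with the chorismate end-products folate (2.2 μM), pABA (7.3 μM), pHBA (7.3 μM), tyrosine (111 μM), phenylalanine (90 μM) and tryptophan. Growth inhibition was determined with SYBR Green relative to untreated wells, using uninfected erythrocytes for background.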
For `O=C1Nc2ccc(Br)cc2C12NCCc1c2[nH]c2ccccc12` (stereo not drawn), the growth inhibition was 95.9%.

In the case of `CCOc1ccc(-c2nc(CNCCc3ccc(F)cc3)cs2)cc1`, the growth inhibition stood at 28.1%.

`Nc1ncc(-c2ccc(C(F)(F)F)nc2)cc1-c1ccc(C(F)(F)F)nc1`: the growth inhibition is 54.4%.

As to `FC(F)(F)c1ccc(N(c2cccnc2)C2CCN(c3ccc(C(F)(F)F)cn3)CC2)cc1`, the growth inhibition was found to be 93.8%.

`Cc1cc(C)cc(COc2ccc3c(C)c(CCC(=O)O)c(=O)oc3c2C)c1`: the growth inhibition is below 0%.

In the case of `CO[C@@H](C(=O)N1Cc2[nH]nc(NC(=O)c3ccc(N4CCN(C)CC4)cc3)c2C1)c1ccccc1`, the growth inhibition is 90%.

Take `Cc1ccc(S(=O)(=O)N2CCN(C(=O)c3cc(-c4ccccc4)n[nH]3)CC2)cc1`: the growth inhibition amounted to 82.9%.

Turning to `NS(=O)(=O)c1cccc(-c2ccc3ncc(N4CCOCC4)nc3c2)c1`, the growth inhibition is above 100%.

As for `FC(F)(F)c1cc(NCCc2ccccc2)nc(-c2ccccn2)n1`, the growth inhibition was found to be 0.0785%.

As to `O=C1[C@@H](Oc2ccccc2)[C@@H](c2ccc(Cl)cc2)N1CCn1cnc2c(NCc3ccccc3)ncnc21`, the growth inhibition is below 0%.

`Cc1cc2ccccc2n1CC(=O)N1CC(C(=O)N2CCCCC2)Oc2ccccc21` (stereo not drawn): the growth inhibition stood at 96.1%.

On to `c1csc(-c2cnc3sc(NCC4CCOCC4)nn23)c1`, for which the growth inhibition is above 100%.

In the case of `COc1cncc(-c2cncc(N3CCN(c4ccncc4)CC3)n2)c1`, the growth inhibition was found to be 97.4%.

Turning to `O=C(Nc1nnc(-c2ccc(Cl)s2)o1)c1ccc(Cl)s1`, the growth inhibition was below 0%.

On to `Cc1ccc(-c2nc(CN(Cc3ccccn3)C(C)C)cs2)o1`, for which the growth inhibition turned out to be 81.7%.

On to `CCOC(=O)c1cc(-c2csc(Nc3c(C)cc(C)cc3C)n2)on1`, for which the growth inhibition came out at 34.3%.

On to `CCN(CC)S(=O)(=O)c1ccc(C(=O)Nc2cc(C)nn2-c2nc(C)c(C)c(=O)[nH]2)cc1`, for which the growth inhibition worked out at 78.9%.

`COc1ccccc1C(C)NCC(=O)Nc1cc(C(F)(F)F)ccc1Cl` (stereo not drawn): the growth inhibition was 88.6%.

As to `CCOC(=O)c1noc(N)c1-c1ccccc1`, the growth inhibition was 44.4%.

Turning to `c1ccc(Oc2ccc(-c3cc(N4CCNCC4)[nH]n3)cc2)cc1`, the growth inhibition worked out at 40.3%.

`Cc1cc(NC(=O)c2ccc(Oc3ccc(Cl)cc3O)o2)no1`: the growth inhibition was 24.4%.

Regarding `COc1cccc2c(C)nc(N=C(N)N)nc12`, the growth inhibition turned out to be 92.4%.

As to `CS(=O)(=O)c1ccc(C(=O)N(CC2CCCO2)c2nc3ccccc3s2)cc1[N+](=O)[O-]` (stereo not drawn), the growth inhibition turned out to be 72.3%.

Regarding `CCCc1ccc(S(=O)(=O)Nc2ccc(CN3CCN(CC4CC4)CC3)cc2)cc1`, the growth inhibition was 66.4%.

In the case of `Nc1ncc(Br)cc1-c1nc2cc(Cl)cnc2[nH]1`, the growth inhibition amounted to 67.3%.

Regarding `Cc1nc(-c2cccc(NCc3ccccc3)c2)[nH]c1C`, the growth inhibition came out at 93.4%.

As to `Clc1ccc(-n2cc(COc3ccnc4ccccc34)nn2)cc1`, the growth inhibition is 32.4%.

Regarding `O=C(NCc1cc(Cl)cc(Cl)c1)c1c(C(F)(F)F)nc2ccccn12`, the growth inhibition was determined as 31.8%.

With `COc1cc2ncnc(NC3CCN(Cc4ccccc4)CC3)c2cc1OC`, the growth inhibition came to 99.3%.

For `COC(=O)c1ccc(F)cc1NS(=O)(=O)c1cccc(-c2cnn(Cc3ccccc3)c2)c1`, the growth inhibition amounted to 9.57%.

Consider `Nc1nccc2ccc(Oc3ccncc3)cc12`, for which the growth inhibition is 68.2%.

For `c1ccc(-c2cc(N3CCCCC3)c3ccccc3n2)nc1`, the growth inhibition was 37.4%.

On to `COC(=O)c1c(NC(=O)c2cc3ccccc3oc2=O)sc2c1CCN(Cc1ccccc1)C2`, for which the growth inhibition is 5.7%.

In the case of `CCC(Sc1nc2ccccc2o1)C(=O)Nc1nccs1` (stereo not drawn), the growth inhibition was 60%.

Regarding `COc1cccc(NC(=O)c2c(NC(=O)c3cccnc3)sc3c2CCC3)c1`, the growth inhibition amounted to 53.5%.

In the case of `Cc1cc(C(=O)Nc2ccc(-c3ccccc3)cc2)no1`, the growth inhibition turned out to be 84.6%.

On to `CC(C)n1nc(-c2cc3c(Cl)cccc3[nH]2)c2c(N)ncnc21`, for which the growth inhibition stood at 57.9%.

`COc1ccc2nc(C)cc(OCC(=O)Nc3ccccc3OC)c2c1`: the growth inhibition is below 0%.

Turning to `CCCn1nnc(NC(=O)COc2ccc(C3CCCCC3)cc2)n1`, the growth inhibition is below 0%.

The same assay, now with this note: 5 µM; minimal medium (MM); 72 h.
`O=C1Nc2ccc(Br)cc2C12NCCc1c2[nH]c2ccccc12` (stereo not drawn): the growth inhibition was 87.5%.

Consider `CCOc1ccc(-c2nc(CNCCc3ccc(F)cc3)cs2)cc1`, for which the growth inhibition came to 27.2%.

In turn, `Nc1ncc(-c2ccc(C(F)(F)F)nc2)cc1-c1ccc(C(F)(F)F)nc1` returned a growth inhibition of 53.9%.

For the molecule `FC(F)(F)c1ccc(N(c2cccnc2)C2CCN(c3ccc(C(F)(F)F)cn3)CC2)cc1`, the growth inhibition is 90.5%.

`Cc1cc(C)cc(COc2ccc3c(C)c(CCC(=O)O)c(=O)oc3c2C)c1` gave a growth inhibition below 0%.

Turning to `CO[C@@H](C(=O)N1Cc2[nH]nc(NC(=O)c3ccc(N4CCN(C)CC4)cc3)c2C1)c1ccccc1`, the growth inhibition amounted to 90.1%.

`Cc1ccc(S(=O)(=O)N2CCN(C(=O)c3cc(-c4ccccc4)n[nH]3)CC2)cc1` had a growth inhibition of 88.6%.

`NS(=O)(=O)c1cccc(-c2ccc3ncc(N4CCOCC4)nc3c2)c1` gave a growth inhibition of 88.7%.

Molecule `FC(F)(F)c1cc(NCCc2ccccc2)nc(-c2ccccn2)n1` displayed a growth inhibition below 0%.

In the case of `O=C1[C@@H](Oc2ccccc2)[C@@H](c2ccc(Cl)cc2)N1CCn1cnc2c(NCc3ccccc3)ncnc21`, the growth inhibition stood at 7.4%.

With `Cc1cc2ccccc2n1CC(=O)N1CC(C(=O)N2CCCCC2)Oc2ccccc21` (stereo not drawn), the growth inhibition was 98%.

Turning to `c1csc(-c2cnc3sc(NCC4CCOCC4)nn23)c1`, the growth inhibition came to 95%.

On to `COc1cncc(-c2cncc(N3CCN(c4ccncc4)CC3)n2)c1`, for which the growth inhibition came to 89.1%.

Regarding `O=C(Nc1nnc(-c2ccc(Cl)s2)o1)c1ccc(Cl)s1`, the growth inhibition is below 0%.

`Cc1ccc(-c2nc(CN(Cc3ccccn3)C(C)C)cs2)o1` came in with a growth inhibition of 49.2%.

`CCOC(=O)c1cc(-c2csc(Nc3c(C)cc(C)cc3C)n2)on1` displayed a growth inhibition below 0%.

`CCN(CC)S(=O)(=O)c1ccc(C(=O)Nc2cc(C)nn2-c2nc(C)c(C)c(=O)[nH]2)cc1` displayed a growth inhibition of 55.2%.

For the molecule `COc1ccccc1C(C)NCC(=O)Nc1cc(C(F)(F)F)ccc1Cl` (stereo not drawn), the growth inhibition turned out to be 88%.

Molecule `CCOC(=O)c1noc(N)c1-c1ccccc1` returned a growth inhibition of 0.705%.

`c1ccc(Oc2ccc(-c3cc(N4CCNCC4)[nH]n3)cc2)cc1`: the growth inhibition was 34.4%.

The molecule `Cc1cc(NC(=O)c2ccc(Oc3ccc(Cl)cc3O)o2)no1` returned a growth inhibition of 34.9%.

As to `COc1cccc2c(C)nc(N=C(N)N)nc12`, the growth inhibition came out at 89.2%.

Molecule `CS(=O)(=O)c1ccc(C(=O)N(CC2CCCO2)c2nc3ccccc3s2)cc1[N+](=O)[O-]` (stereo not drawn) registered a growth inhibition of 55.5%.

`CCCc1ccc(S(=O)(=O)Nc2ccc(CN3CCN(CC4CC4)CC3)cc2)cc1` displayed a growth inhibition of 86.7%.

The molecule `Nc1ncc(Br)cc1-c1nc2cc(Cl)cnc2[nH]1` gave a growth inhibition of 89.1%.

Molecule `Cc1nc(-c2cccc(NCc3ccccc3)c2)[nH]c1C` came in with a growth inhibition of 94.7%.

Regarding `Clc1ccc(-n2cc(COc3ccnc4ccccc34)nn2)cc1`, the growth inhibition is 16%.

`O=C(NCc1cc(Cl)cc(Cl)c1)c1c(C(F)(F)F)nc2ccccn12` gave a growth inhibition of 9.63%.

Regarding `COc1cc2ncnc(NC3CCN(Cc4ccccc4)CC3)c2cc1OC`, the growth inhibition was 92.2%.

With `COC(=O)c1ccc(F)cc1NS(=O)(=O)c1cccc(-c2cnn(Cc3ccccc3)c2)c1`, the growth inhibition was below 0%.

As to `Nc1nccc2ccc(Oc3ccncc3)cc12`, the growth inhibition came to 60.1%.

For the molecule `c1ccc(-c2cc(N3CCCCC3)c3ccccc3n2)nc1`, the growth inhibition is 26.9%.

In turn, `COC(=O)c1c(NC(=O)c2cc3ccccc3oc2=O)sc2c1CCN(Cc1ccccc1)C2` registered a growth inhibition of 1.3%.

As for `CCC(Sc1nc2ccccc2o1)C(=O)Nc1nccs1` (stereo not drawn), the growth inhibition was found to be 3.39%.

On to `COc1cccc(NC(=O)c2c(NC(=O)c3cccnc3)sc3c2CCC3)c1`, for which the growth inhibition came to 8.07%.

Consider `Cc1cc(C(=O)Nc2ccc(-c3ccccc3)cc2)no1`, for which the growth inhibition was 94%.

`CC(C)n1nc(-c2cc3c(Cl)cccc3[nH]2)c2c(N)ncnc21` showed a growth inhibition of 15.9%.

As for `COc1ccc2nc(C)cc(OCC(=O)Nc3ccccc3OC)c2c1`, the growth inhibition was 27.5%.

In turn, `CCCn1nnc(NC(=O)COc2ccc(C3CCCCC3)cc2)n1` returned a growth inhibition below 0%.
